PubChem BioAssay (EPA / NIEHS)
Activity calls are given as the source filed them. How the source made its calls: active means hit-call score of the fitted dose curve at least 0.9, where 1 is the maximum; inactive means score below 0.9.

Legend:
Conditions in all cases: mRNA level, 48 h; actives raise or lower the signal
[1] = read-out: Cyclin Dependent Kinase Inhibitor 1A (CDKN1A), CDKN1A (gene 1026); assay: LTEA_HepaRG_CDKN1A: Life Technologies and Expression Analysis (LTEA) Assay for Cyclin Dependent Kinase Inhibitor 1A (CDKN1A) using HepaRG (AID 2283450)
In short: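 Gain or loss of CDKN1A transcript is scored by bidirectional fitting against 0.5% DMSO vehicle. Human HepaRG cultures receive chemicals for 48 h across an 8-point series peaking at 100 uM; expression comes from qRT-PCR.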

[2] = read-out: Cyclin D1 (CCND1), CCND1 (gene 595); assay: LTEA_HepaRG_CCND1: Life Technologies and Expression Analysis (LTEA) Assay for Cyclin D1 (CCND1) using HepaRG (AID 2283451)
In short: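 Expression change is measured by qRT-PCR in HepaRG cells after 48 h treatment across eight concentrations topping at 100 uM, with duplicate wells and DMSO (0.5%) serving as baseline for bidirectional fitting.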

[3] = read-out: catalase (CAT), CAT (gene 847); assay: LTEA_HepaRG_CAT: Life Technologies and Expression Analysis (LTEA) Assay for catalase (CAT) using HepaRG (AID 2283452)
In short: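 Differentiated HepaRG cells in serum-free induction medium were dosed 48 h in duplicate, eight half-log concentrations from 100 uM in 0.5% DMSO. Transcript measured by TaqMan qRT-PCR, normalised to ACTB/GAPDH/POLR2A, fitted bidirectionally against DMSO.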

[4] = read-out: flavin-containing dimethylaniline monooxygenases 3 (FMO3), FMO3 (gene 2328); assay: LTEA_HepaRG_FMO3: Life Technologies and Expression Analysis (LTEA) Assay for flavin-containing dimethylaniline monooxygenases 3 (FMO3) using HepaRG (AID 2283453)
In short: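 Differentiated HepaRG cells in serum-free induction medium, exposed 48 h in duplicate to 8 half-log concentrations up to 100 uM in 0.5% DMSO. FMO3 mRNA by qRT-PCR, normalized to ACTB, GAPDH, POLR2A; bidirectional fit vs DMSO.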

[5] = read-out: Cytochrome P450 (CYP1A1), CYP1A1 (gene 1543); assay: LTEA_HepaRG_CYP1A1: Life Technologies and Expression Analysis (LTEA) Assay for Cytochrome P450 (CYP1A1) using HepaRG (AID 2283454)
In short: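 Using HepaRG cultures with 0.5% DMSO as vehicle, eight-concentration exposures (max 100 uM) lasted 48 h. Transcript levels were measured by TaqMan qRT-PCR and normalized to ACTB, GAPDH and POLR2A.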

[6] = read-out: CFLAR gene, CFLAR (gene 8837); assay: LTEA_HepaRG_CFLAR: Life Technologies and Expression Analysis (LTEA) Assay for CFLAR gene using HepaRG (AID 2283455)
In short: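 HepaRG cells were plated for 48 h, switched to serum-free induction medium, then exposed in duplicate for 48 h to 8 concentrations (top 100 uM, half-log steps, 0.5% DMSO). CFLAR mRNA was measured by qRT-PCR, normalized to ACTB, GAPDH and POLR2A.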

[7] = read-out: Forkhead box O1 (FOXO1), FOXO1 (gene 2308); assay: LTEA_HepaRG_FOXO1: Life Technologies and Expression Analysis (LTEA) Assay for Forkhead box O1 (FOXO1) using HepaRG (AID 2283456)
In short: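 Differentiated human HepaRG cells in serum-free induction medium were exposed in duplicate for 48 h to eight half-log concentrations (top 100 uM, 0.5% DMSO). FOXO1 mRNA was measured by TaqMan qRT-PCR, normalised to ACTB, GAPDH and POLR2A, and fitted bidirectionally against DMSO.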

[8] = read-out: growth arrest and DNA damage 45 (GADD45A), GADD45A (gene 1647); assay: LTEA_HepaRG_GADD45A: Life Technologies and Expression Analysis (LTEA) Assay for growth arrest and DNA damage 45 (GADD45A) using HepaRG (AID 2283458)
In short: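 Differentiated HepaRG cells exposed 48 h in serum-free induction medium to 8 concentrations, top 100 uM in half-log steps, 0.5% DMSO. GADD45A mRNA quantified by qRT-PCR, normalized to ACTB, GAPDH and POLR2A; bidirectional fit versus DMSO.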

[9] = read-out: Forkhead box O3 (FOXO3), FOXO3 (gene 2309); assay: LTEA_HepaRG_FOXO3: Life Technologies and Expression Analysis (LTEA) Assay for Forkhead box O3 (FOXO3) using HepaRG (AID 2283459)
In short: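 Differentiated human HepaRG cells in serum-free induction medium were exposed in duplicate for 48 h to eight half-log concentrations up to 100 uM in 0.5% DMSO. FOXO3 mRNA was quantified by qRT-PCR, normalized to ACTB, GAPDH and POLR2A, with bidirectional fitting versus DMSO.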

[10] = read-out: ABC Transporter (ABCB1), ABCB1 (gene 5243); assay: LTEA_HepaRG_ABCB1: Life Technologies and Expression Analysis (LTEA) Assay for ABC Transporter (ABCB1) using HepaRG (AID 2283460)
In short: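 Differentiated human HepaRG cells, plated 48 h then switched to serum-free induction medium, were exposed in duplicate to eight half-log concentrations up to 100 uM in 0.5% DMSO for 48 h. ABCB1 mRNA was measured by TaqMan qRT-PCR, normalized to ACTB/GAPDH/POLR2A.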

[11] = read-out: growth arrest and DNA damage 45 (GADD45B), GADD45B (gene 4616); assay: LTEA_HepaRG_GADD45B: Life Technologies and Expression Analysis (LTEA) Assay for growth arrest and DNA damage 45 (GADD45B) using HepaRG (AID 2283461)
In short: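 Human HepaRG monolayers receive chemicals for 48 h at eight half-log concentrations, highest 100 uM, in 0.5% DMSO. Expression is measured by TaqMan qRT-PCR and normalized to ACTB, GAPDH and POLR2A.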

[12] = read-out: ABC Transporter (ABCC3), ABCC3 (gene 8714); assay: LTEA_HepaRG_ABCC3: Life Technologies and Expression Analysis (LTEA) Assay for ABC Transporter (ABCC3) using HepaRG (AID 2283462)
In short: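 Transcriptional change of ABCC3 in HepaRG after 48 h treatment, determined by qRT-PCR normalized to endogenous controls. Concentrations spanned eight half-log steps to 100 uM in 0.5% DMSO.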

[13] = read-out: ABC Transporter (ABCB11), ABCB11 (gene 8647); assay: LTEA_HepaRG_ABCB11: Life Technologies and Expression Analysis (LTEA) Assay for ABC Transporter (ABCB11) using HepaRG (AID 2283463)
In short: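 Differentiated human HepaRG cells were exposed for 48 h in serum-free induction medium to eight half-log concentrations up to 100 uM in 0.5% DMSO. ABCB11 mRNA was quantified by qRT-PCR, normalized to ACTB, GAPDH and POLR2A, and fitted bidirectionally versus DMSO.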

[14] = read-out: ABC Transporter (ABCC2), ABCC2 (gene 1244); assay: LTEA_HepaRG_ABCC2: Life Technologies and Expression Analysis (LTEA) Assay for ABC Transporter (ABCC2) using HepaRG (AID 2283464)
In short: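 After plating and 48 h culture, HepaRG medium is replaced with serum-free induction medium and chemicals are added (8 concentrations, max 100 uM, 0.5% DMSO) for 48 h. Total RNA then undergoes qRT-PCR for ABCC2 with housekeeping normalization.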

[15] = read-out: Broad substrate specificity ATP-binding cassette transporter ABCG2 (Homo sapiens) (UniProt Q9UNQ0); assay: LTEA_HepaRG_ABCG2: Life Technologies and Expression Analysis (LTEA) Assay for ABC Transporter (ABCG2) using HepaRG (AID 2283465)
In short: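 Differentiated HepaRG cells in serum-free induction medium were exposed for 48 h, in duplicate, to eight half-log concentrations up to 100 uM in 0.5% DMSO. ABCG2 mRNA was measured by TaqMan qRT-PCR, normalized to ACTB, GAPDH and POLR2A, and fitted bidirectionally versus DMSO.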

[16] = read-out: ATP-citrate lyase (ACLY), ACLY (gene 47); assay: LTEA_HepaRG_ACLY: Life Technologies and Expression Analysis (LTEA) Assay for ATP-citrate lyase (ACLY) using HepaRG (AID 2283466)
In short: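 Differentiated human HepaRG cells in serum-free induction medium exposed 48 h, in duplicate, to eight half-log concentrations from 100 uM top in 0.5% DMSO; ACLY mRNA measured by qRT-PCR, normalized to ACTB, GAPDH, POLR2A, fitted bidirectionally versus DMSO.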

[17] = read-out: Peroxisomal acyl-coenzyme A oxidase 1 (ACOX1) gene, ACOX1 (gene 51); assay: LTEA_HepaRG_ACOX1: Life Technologies and Expression Analysis (LTEA) Assay for Peroxisomal acyl-coenzyme A oxidase 1 (ACOX1) gene using HepaRG (AID 2283467)
In short: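 Differentiated human HepaRG cells were exposed in duplicate for 48 h in serum-free induction medium to eight half-log concentrations up to 100 uM in 0.5% DMSO. ACOX1 mRNA was then quantified by TaqMan qRT-PCR, normalized to ACTB, GAPDH and POLR2A.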

[18] = read-out: Alkaline Phosphatase, Placental (ALPP) gene, ALPP (gene 250); assay: LTEA_HepaRG_ALPP: Life Technologies and Expression Analysis (LTEA) Assay for Alkaline Phosphatase, Placental (ALPP) gene using HepaRG (AID 2283468)
In short: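 Using human liver HepaRG cells, chemicals are tested in duplicate over 48 h at half-log concentrations topping at 100 uM; phenobarbital 1 mM serves as induction control. ALPP mRNA change by qRT-PCR, bidirectional fit against vehicle.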

[19] = read-out: Bcl-2 (BAD) gene, BAD (gene 572); assay: LTEA_HepaRG_BAD: Life Technologies and Expression Analysis (LTEA) Assay for Bcl-2 (BAD) gene using HepaRG (AID 2283469)
In short: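 Differentiated human HepaRG cells in serum-free induction medium were exposed in duplicate for 48 h to eight concentrations (top 100 uM, half-log steps, 0.5% DMSO). BAD mRNA was quantified by qRT-PCR normalised to ACTB, GAPDH and POLR2A, with bidirectional fitting versus DMSO.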

Measured: outcome

Broad substrate specificity ATP-binding cassette transporter ABCG2 (Homo sapiens), sequence (Q9UNQ0 whole entry, looked up): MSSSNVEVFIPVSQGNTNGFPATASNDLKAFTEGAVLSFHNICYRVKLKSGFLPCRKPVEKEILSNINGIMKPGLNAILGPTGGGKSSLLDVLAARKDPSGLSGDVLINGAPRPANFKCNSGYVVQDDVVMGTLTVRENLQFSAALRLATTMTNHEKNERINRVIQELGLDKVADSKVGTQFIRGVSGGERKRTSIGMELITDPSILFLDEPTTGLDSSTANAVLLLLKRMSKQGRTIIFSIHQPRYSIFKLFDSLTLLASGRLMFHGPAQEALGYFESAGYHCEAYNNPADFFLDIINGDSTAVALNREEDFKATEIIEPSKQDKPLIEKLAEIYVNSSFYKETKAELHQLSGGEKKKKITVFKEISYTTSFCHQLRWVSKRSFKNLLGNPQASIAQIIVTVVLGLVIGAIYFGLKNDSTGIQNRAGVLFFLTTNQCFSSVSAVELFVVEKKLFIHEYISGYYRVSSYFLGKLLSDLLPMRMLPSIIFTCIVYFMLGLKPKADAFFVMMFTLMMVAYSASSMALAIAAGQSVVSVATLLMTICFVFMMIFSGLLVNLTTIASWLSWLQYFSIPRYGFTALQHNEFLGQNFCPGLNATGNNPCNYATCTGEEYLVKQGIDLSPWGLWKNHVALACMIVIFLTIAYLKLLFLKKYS

O=C(O)c1ccc([N+](=O)[O-])cc1
inactive: [1] | [2] | [3] | [4] | [5] | [6] | [7] | [8] | [9] | [10] | [11] | [12] | [13] | [14] | [15] | [16] | [17] | [18] | [19]
